SMILES strings stand for the structures. For some assays here: Entries with a potency or affinity are not part of this list.

This note sets out measurements from ChEMBL document CHEMBL3988442, “University of Dundee, Small-Polar-MMV Screening Library” (2021).

Common to all, as to set-up: scale not given: direction of the effect not stated beside the values
Experiment [1] concerns the target Protein translocase subunit SecA (Escherichia coli (strain K12)) (UniProt P10408). Nature of the experiment: Assay to Identify E. coli SecA ATPase Inhibitors. The format is functional. Particulars: 30 µM.
The target of experiment [2] is T1, Ubiquitin-activating enzyme e1, putative (Leishmania donovani (strain BPK282A1)) (UniProt E9BSI1).
T1 sequence (whole entry): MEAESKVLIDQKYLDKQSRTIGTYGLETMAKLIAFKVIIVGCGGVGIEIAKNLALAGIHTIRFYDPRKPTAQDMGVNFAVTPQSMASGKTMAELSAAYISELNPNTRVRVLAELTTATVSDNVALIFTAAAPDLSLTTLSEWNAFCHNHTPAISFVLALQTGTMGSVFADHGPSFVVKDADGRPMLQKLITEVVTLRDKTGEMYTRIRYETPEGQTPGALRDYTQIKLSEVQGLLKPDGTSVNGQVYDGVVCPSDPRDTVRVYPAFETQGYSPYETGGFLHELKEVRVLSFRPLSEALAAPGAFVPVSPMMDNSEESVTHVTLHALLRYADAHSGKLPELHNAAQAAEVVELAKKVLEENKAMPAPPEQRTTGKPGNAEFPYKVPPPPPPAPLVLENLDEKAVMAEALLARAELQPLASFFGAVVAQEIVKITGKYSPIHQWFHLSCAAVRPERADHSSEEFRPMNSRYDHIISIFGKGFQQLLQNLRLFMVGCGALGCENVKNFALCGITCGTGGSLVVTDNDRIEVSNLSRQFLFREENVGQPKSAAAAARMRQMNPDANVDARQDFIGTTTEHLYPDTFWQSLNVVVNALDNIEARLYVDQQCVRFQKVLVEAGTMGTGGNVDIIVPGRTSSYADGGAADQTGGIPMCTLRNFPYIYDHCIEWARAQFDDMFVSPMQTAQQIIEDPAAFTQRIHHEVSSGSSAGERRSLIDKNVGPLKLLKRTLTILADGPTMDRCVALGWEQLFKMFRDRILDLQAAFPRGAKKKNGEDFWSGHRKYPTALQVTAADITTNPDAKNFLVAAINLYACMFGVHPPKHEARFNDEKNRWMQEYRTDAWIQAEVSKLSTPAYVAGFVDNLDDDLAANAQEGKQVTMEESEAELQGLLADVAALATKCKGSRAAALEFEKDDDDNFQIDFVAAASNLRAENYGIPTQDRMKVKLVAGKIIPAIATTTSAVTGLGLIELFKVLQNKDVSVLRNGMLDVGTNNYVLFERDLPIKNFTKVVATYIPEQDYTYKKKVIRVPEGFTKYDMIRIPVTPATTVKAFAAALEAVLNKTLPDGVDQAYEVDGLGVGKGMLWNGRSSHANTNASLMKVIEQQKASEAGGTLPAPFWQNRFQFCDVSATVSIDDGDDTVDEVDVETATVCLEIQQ
Nature of the experiment: Leishmania donovani Ubiquitin Activating Enzyme (LdE1). The format is functional. The note with it: 30 µM.

The target in experiment [3] is AMP-activated protein kinase, AMPK (Homo sapiens) (UniProt P54646+O43741+P54619+Q9UGJ0+Q9Y478+Q13131+Q9UGI9). Nature of the experiment: AMP-dependent Kinase enzyme assay. An in vitro enzyme assay that detects ADP turnover that is directly proportional to AMPK activity. This uses naive AMPK that is activated during the assay with MK-8722. The format is functional. Particulars: 30 µM.

Experiment [4] deals with Sialic acid-binding Ig-like lectin 9 (Homo sapiens) (UniProt Q9Y336). Put plainly: Hs-Siglec9 ALPHAscreen SOP 20170721. Particulars: 10 µM. A general note: Bead proximity is the source of the signal in Alpha formats.
Sequence of Sialic acid-binding Ig-like lectin 9 (Homo sapiens) (Q9Y336 whole entry): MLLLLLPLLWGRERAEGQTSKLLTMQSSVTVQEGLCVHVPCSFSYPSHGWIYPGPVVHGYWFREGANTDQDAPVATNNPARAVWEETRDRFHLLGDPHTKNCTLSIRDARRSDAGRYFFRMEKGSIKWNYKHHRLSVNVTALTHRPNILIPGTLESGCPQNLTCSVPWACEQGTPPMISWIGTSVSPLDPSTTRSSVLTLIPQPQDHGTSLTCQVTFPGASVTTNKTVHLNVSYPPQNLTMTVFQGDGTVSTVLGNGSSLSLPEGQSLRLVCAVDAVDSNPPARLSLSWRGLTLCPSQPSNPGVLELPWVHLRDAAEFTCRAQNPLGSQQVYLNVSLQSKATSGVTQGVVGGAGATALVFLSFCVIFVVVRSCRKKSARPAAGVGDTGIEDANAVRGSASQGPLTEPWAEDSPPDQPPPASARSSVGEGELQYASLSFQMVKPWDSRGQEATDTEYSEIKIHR
Experiment [5] has as its system Trypanosoma cruzi. Nature of the experiment: Trypanosoma cruzi phosphomannomutase and mannose-1-phosphate guanylyltransferase assay. The format is functional. Particulars: 10 µM.
In experiment [6] the target is T2, Arginase-2, mitochondrial (Homo sapiens) (UniProt P78540).
T2 sequence (whole entry): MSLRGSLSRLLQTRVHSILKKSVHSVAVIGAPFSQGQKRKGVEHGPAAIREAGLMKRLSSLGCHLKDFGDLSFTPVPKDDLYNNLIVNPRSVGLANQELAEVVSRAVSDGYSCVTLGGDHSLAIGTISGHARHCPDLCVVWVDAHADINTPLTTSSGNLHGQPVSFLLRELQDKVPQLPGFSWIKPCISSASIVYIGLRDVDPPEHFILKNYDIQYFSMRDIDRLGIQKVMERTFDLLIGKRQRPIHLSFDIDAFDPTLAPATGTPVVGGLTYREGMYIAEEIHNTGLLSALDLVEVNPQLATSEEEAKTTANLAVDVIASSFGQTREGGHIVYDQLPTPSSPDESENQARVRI
Put plainly: in vitro enzyme assay to detect the production of urea directly proportional to the activity of Arginase II. Note: in the data most compounds retested in dose-response had high values. The format is functional. Particulars: 33.3 µM.

The target of experiment [7] is T3, Proteasome subunit beta (Trypanosoma cruzi) (UniProt O96673).
T3 sequence (whole entry): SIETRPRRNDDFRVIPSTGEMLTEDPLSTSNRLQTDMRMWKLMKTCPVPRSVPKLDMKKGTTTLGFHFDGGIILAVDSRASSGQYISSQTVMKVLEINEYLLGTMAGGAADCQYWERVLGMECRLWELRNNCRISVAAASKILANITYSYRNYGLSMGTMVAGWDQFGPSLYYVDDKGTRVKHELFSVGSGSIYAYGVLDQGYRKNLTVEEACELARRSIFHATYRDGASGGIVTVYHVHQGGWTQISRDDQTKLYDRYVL
Nature of the experiment: Trypanosoma cruzi proteasome chymotrypsin-like activity (TcProtChymo) assay. Note: in the data most compounds retested in dose-response had high values. The format is functional. The note with it: 9.37 µM.

Experiment [8] is filed under the species Homo sapiens. Put plainly: To identify inhibition of the IFN signalling (Jak-Stat) pathway via expression of an eGFP reporter gene under the control of an IFN-stimulated response element (ISRE) containing MxA promoter. The format is functional. The note with it: 30 µM. In general terms: Reporter assays use an easily measured gene product as a stand-in for the process of interest.

Experiment [9] concerns the target T4, Tyrosyl-tRNA synthetase, putative (Trypanosoma cruzi (strain CL Brener)) (UniProt Q4DSP6).
T4 sequence (whole entry): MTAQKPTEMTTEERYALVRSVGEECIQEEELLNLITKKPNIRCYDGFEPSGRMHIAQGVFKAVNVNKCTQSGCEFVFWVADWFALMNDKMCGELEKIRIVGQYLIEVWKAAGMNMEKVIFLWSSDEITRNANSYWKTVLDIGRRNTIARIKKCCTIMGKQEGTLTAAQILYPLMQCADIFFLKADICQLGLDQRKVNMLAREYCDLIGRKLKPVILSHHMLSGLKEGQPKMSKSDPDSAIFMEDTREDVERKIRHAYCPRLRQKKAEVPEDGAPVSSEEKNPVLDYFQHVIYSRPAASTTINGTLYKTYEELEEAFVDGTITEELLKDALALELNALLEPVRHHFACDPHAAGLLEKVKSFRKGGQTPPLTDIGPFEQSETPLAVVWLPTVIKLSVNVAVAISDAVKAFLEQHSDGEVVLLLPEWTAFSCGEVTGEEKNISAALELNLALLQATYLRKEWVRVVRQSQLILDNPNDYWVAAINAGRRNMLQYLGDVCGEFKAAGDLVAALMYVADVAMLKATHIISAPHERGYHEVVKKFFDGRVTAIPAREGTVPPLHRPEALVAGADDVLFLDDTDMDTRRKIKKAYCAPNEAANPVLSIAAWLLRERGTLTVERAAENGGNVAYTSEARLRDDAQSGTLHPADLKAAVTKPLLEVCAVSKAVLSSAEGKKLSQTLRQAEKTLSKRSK
Put plainly: Trypanosoma cruzi tyrosyl tRNA synthetase (TcYRS) _High Tyrosine SOP. Note: in the data most compounds retested in dose-response had high values. Particulars: 30 µM. The format is functional.

In experiment [10] the target is T4, Tyrosyl-tRNA synthetase, putative (Trypanosoma cruzi (strain CL Brener)). Put plainly: Trypanosoma cruzi tyrosyl tRNA synthetase (TcYRS) SOP. The format is functional. The note with it: 30 µM.
Experiment [11] addresses Chromo domain-containing protein 1 (Saccharomyces cerevisiae (strain ATCC 204508 / S288c) (Baker's yeast)) (UniProt P32657). Put plainly: ScCHD-1 Enzyme Inhibition Assay. Note: in the data most compounds retested in dose-response had high values. The note with it: 30 µM. The format is functional.

Sequence of Protein translocase subunit SecA (Escherichia coli (strain K12)) (P10408 whole entry): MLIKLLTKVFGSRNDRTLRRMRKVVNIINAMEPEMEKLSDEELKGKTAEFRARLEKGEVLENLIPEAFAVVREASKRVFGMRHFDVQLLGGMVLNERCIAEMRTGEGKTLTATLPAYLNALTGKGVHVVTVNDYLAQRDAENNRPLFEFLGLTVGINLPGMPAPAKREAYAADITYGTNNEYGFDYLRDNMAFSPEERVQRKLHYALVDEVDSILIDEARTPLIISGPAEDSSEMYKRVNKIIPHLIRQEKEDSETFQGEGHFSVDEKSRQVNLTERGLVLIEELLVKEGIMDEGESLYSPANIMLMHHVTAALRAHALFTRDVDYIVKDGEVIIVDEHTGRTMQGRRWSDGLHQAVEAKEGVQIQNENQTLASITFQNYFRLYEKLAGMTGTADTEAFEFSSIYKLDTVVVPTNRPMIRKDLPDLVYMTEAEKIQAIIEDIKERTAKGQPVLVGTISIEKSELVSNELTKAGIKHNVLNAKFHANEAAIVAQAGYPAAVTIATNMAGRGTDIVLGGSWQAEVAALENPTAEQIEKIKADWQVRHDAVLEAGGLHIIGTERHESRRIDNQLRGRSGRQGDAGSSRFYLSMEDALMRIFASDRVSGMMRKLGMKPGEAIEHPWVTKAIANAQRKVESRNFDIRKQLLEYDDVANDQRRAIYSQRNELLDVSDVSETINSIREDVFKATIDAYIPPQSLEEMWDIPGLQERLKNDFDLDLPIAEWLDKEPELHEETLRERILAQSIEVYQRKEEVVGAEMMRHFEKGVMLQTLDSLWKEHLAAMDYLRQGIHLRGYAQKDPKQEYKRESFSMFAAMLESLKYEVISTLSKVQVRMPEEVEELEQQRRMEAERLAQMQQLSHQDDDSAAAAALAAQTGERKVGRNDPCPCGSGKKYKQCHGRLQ
Sequence of Chromo domain-containing protein 1 (Saccharomyces cerevisiae (strain ATCC 204508 / S288c) (Baker's yeast)) (P32657 whole entry, the tested form may be a part): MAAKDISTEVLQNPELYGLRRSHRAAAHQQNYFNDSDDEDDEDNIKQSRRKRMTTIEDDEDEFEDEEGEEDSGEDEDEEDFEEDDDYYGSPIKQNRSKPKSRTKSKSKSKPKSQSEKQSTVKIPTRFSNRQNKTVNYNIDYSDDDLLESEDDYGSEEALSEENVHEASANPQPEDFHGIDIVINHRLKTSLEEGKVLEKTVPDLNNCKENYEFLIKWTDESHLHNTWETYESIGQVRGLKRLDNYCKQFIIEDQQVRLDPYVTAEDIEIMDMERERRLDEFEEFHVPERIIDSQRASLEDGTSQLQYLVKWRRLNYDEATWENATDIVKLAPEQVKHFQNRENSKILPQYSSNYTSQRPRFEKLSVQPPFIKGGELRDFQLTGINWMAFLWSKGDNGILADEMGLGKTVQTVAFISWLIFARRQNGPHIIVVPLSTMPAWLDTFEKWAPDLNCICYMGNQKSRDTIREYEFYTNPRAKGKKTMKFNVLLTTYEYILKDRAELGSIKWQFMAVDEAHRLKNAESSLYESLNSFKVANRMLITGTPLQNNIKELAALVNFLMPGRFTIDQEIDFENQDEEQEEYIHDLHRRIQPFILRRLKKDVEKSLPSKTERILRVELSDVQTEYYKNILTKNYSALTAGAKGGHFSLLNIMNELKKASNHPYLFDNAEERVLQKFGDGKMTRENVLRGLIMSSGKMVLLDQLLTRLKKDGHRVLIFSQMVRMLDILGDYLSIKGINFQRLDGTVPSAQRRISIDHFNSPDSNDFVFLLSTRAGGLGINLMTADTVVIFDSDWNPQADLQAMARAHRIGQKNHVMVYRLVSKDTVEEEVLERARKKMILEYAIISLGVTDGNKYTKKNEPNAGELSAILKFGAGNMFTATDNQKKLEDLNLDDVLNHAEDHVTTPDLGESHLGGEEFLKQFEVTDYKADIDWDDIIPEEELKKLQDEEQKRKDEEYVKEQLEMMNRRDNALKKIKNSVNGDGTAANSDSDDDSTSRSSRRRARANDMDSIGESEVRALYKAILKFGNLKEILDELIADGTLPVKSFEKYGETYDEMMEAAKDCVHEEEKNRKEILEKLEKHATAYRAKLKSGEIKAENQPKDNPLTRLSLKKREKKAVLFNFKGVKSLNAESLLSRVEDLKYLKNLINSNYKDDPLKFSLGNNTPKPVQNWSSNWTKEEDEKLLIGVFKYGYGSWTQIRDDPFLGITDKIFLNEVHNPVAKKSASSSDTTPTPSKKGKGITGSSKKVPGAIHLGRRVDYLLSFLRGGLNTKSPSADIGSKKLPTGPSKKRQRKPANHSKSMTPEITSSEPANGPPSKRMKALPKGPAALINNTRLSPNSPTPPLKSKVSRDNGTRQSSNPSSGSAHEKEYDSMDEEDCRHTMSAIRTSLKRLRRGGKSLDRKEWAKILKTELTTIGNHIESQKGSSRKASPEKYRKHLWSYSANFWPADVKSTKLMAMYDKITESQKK

Turning to `O=C(c1ccc[nH]1)N1C[C@H](OCc2cccnc2)[C@H]2COC[C@H]21`, the Percent Effect in experiment [1] is -4.86%; in experiment [2], 0%; in experiment [3] it was 2.4%; in [4], -3.13%; in experiment [5], 1.17%; in [6], -1.25%. The Percent Effect in experiment [7] is 12.3%; in experiment [8], -27.9%; in experiment [9], 8.91%; in [10], -3.66%; in experiment [11], -5.43%.
Turning to `CCn1cnnc1CNC(=O)N1CCN(c2nc(C)c(C)s2)CC1`, the Percent Effect was -8.34% in experiment [1]; 10.4% in experiment [2]; -7.32% in [3]; 12.2% in [4]; 4.68% in experiment [5]; -4.27% in [6]. Also, the Percent Effect in [7] is 0.676%; in experiment [8], -2.89%; in [9] it was 5.83%; in experiment [10], 19.5%; in experiment [11], -9.23%.
With `CCn1ccnc1CN1CCCN(C(=O)Cn2nc(C)cc2C)CC1`, the Percent Effect is -2.55% in [1]; 0% in experiment [2]; 9.91% in experiment [3]; -9.39% in experiment [4]; 1.08% in [5]; -0.21% in [6]. Moreover, the Percent Effect in experiment [7] was 3.31%; in experiment [8], -12.9%; in experiment [9], -1.91%; in experiment [10] it was 0%; in experiment [11] it was -14.3%.
For `O=C1CCC2(CCCN(C(=O)c3cscn3)C2)CN1CCc1c[nH]cn1` (stereo not given), the Percent Effect in experiment [1] is -3.15%; in experiment [2], 7.79%; in experiment [3], -3.24%; in experiment [4] it was 13.5%; in experiment [5], 6.98%; in experiment [6], -9.65%. For the same compound, the Percent Effect in [7] was 15.1%; in [8], -31.6%; in experiment [9] it was 5.38%; in experiment [10], 13.6%; in experiment [11] it was -5.62%.
With `COC[C@@]12CCO[C@@H]1CCN(C(=O)COc1ccccc1OC)C2`, the Percent Effect in [1] is 0.312%; in experiment [2] it was 8.22%; in experiment [3], -2.94%; in experiment [4], 5.31%; in [5], -4.76%; in [6], -2.4%. Moreover, the Percent Effect was 17.2% in experiment [7]; 3.04% in experiment [8]; 5.21% in [9]; 11.1% in [10]; -3.51% in experiment [11].
As to `Cc1csc2c(=O)n3c(nc12)CCN(C(=O)c1cccnc1)CC3`, the Percent Effect in experiment [1] was -2.51%; in experiment [2], 9.46%; in experiment [3], 13.3%; in experiment [4] it was -1.07%; in experiment [5], 4.94%; in experiment [6], -1.16%. In addition, the Percent Effect in experiment [7] is 8.27%; in experiment [8] it was 4.21%; in [9], 4.3%; in [10], 6.49%; in experiment [11], -13%.
In the case of `Cc1ccoc1C(=O)NC1CCN(Cc2cccc3c2OCCO3)CC1`, the Percent Effect in experiment [1] is -5.22%; in [2], 16.5%; in experiment [3] it was -78.8%; in [4], 6.72%; in [5], 3.38%; in [6], -5.38%. For the same compound, the Percent Effect in experiment [7] is 13.9%; in [8], 8.82%; in [9], 13.5%; in [10], 25.3%; in experiment [11] it was -24.5%.
Turning to `c1cnc(-c2nc(CN3CCC(c4ccn[nH]4)CC3)cs2)nc1`, the Percent Effect was -1.4% in experiment [1]; 13.5% in [2]; -30.2% in experiment [3]; 15% in experiment [4]; 2.32% in experiment [5]; 1.66% in experiment [6]. Moreover, the Percent Effect in experiment [7] is 2.15%; in [8] it was -0.446%; in [9], 7.92%; in [10] it was 23.2%; in [11] it was -3.65%.
For `Cc1cnn(C2CCCN(C(=O)c3cnc4ccccc4n3)C2)c1` (stereo not given), the Percent Effect was -3.93% in experiment [1]; 5.41% in experiment [2]; -4.84% in experiment [3]; 2.3% in experiment [4]; 1.04% in experiment [5]; -1.6% in experiment [6]. Besides, the Percent Effect was 1.62% in experiment [7]; 13% in experiment [8]; 4.43% in experiment [9]; 13.6% in experiment [10]; -3.95% in experiment [11].
As for `CCOCC(O)CN1CCN(C(=O)c2cccnc2OC)CC1` (stereo not given), the Percent Effect in [1] was -3.44%; in [2], 0%; in [3] it was 4.2%; in experiment [4] it was 3.65%; in [5] it was -0.936%; in experiment [6] it was 2.85%. The Percent Effect is -3.72% in [7]; 5.16% in experiment [8]; 3.88% in [9]; 0% in [10]; 1.44% in experiment [11].
